Assay results taken from the supplement of paper PMC13380429.

System: Vero E6 infected with SARS-CoV-2
Test: inhibition of SARS-CoV-2 cytopathic effect; higher = more antiviral protection, active = above 15
Conditions: 48 h

Measured: inhibition of SARS-CoV-2 cytopathic effect

C[C@@H]1O[C@@H](OC[C@H]2O[C@@H](Oc3c(-c4ccc(O)c(O)c4)oc4cc(O)cc(O)c4c3=O)[C@H](O)[C@@H](O)[C@@H]2O)[C@H](O)[C@H](O)[C@H]1O [rutin]
inactive: 1 nM 1.54% | 8.33 nM 1.59% | 100 nM 5.75% | 833.33 nM 0.96% | 10000 nM -5.92%

CC(C)(Oc1ccc(C2CC2(Cl)Cl)cc1)C(=O)O (stereo not given) [ciprofibrate]
inactive: 1 nM -2% | 8.33 nM 1.09% | 100 nM -0.52% | 833.33 nM -2.34% | 10000 nM -4.5%

CC1(C)S[C@@H]2[C@H](NC(=O)Cc3ccccc3)C(=O)N2[C@H]1C(=O)O [benzylpenicillin]
inactive: 1 nM -3.59% | 8.33 nM -1.58% | 100 nM -1.25% | 833.33 nM -1% | 10000 nM -2.39%

C[N+]1(C)CCC(OC(=O)C(O)(c2ccccc2)C2CCCC2)C1 (stereo not given) [glycopyrrolate]
inactive: 1 nM -3.43% | 8.33 nM -1.27% | 100 nM -0.55% | 833.33 nM -0.2% | 10000 nM -1.06%

CN(C)CCN(Cc1cccs1)c1ccccn1 [methapyrilene]
inactive: 1 nM -0.83% | 8.33 nM -2.49% | 100 nM -1.39% | 833.33 nM -3.33% | 10000 nM -1.68%

C[N+](C)(C)CCOC(=O)CCC(=O)OCC[N+](C)(C)C [succinylcholine-chloride]
inactive: 1 nM 2.27% | 8.33 nM -1.42% | 100 nM -2.35% | 833.33 nM 0.85% | 10000 nM 0.28%

COC(=O)C1=C(C)NC(C)=C(C(=O)OC)C1c1ccccc1[N+](=O)[O-] [nifedipine]
inactive: 1 nM -0.99% | 8.33 nM 0.14% | 100 nM -0.27% | 833.33 nM 3.23% | 10000 nM 4.43%

COc1ccc([C@@H]2CC(=O)c3c(O)cc(O[C@@H]4O[C@H](CO)[C@@H](O)[C@H](O)[C@H]4O[C@@H]4O[C@@H](C)[C@H](O)[C@@H](O)[C@H]4O)cc3O2)cc1O [neohesperidin]
inactive: 1 nM -2.2% | 8.33 nM 0.62% | 100 nM 2.24% | 833.33 nM -0.64% | 10000 nM -3.03%

CN(C)CCOC(=O)C(c1ccccc1)C1(O)CCCC1 (stereo not given) [cyclopentolate]
inactive: 1 nM -1.73% | 8.33 nM 1.59% | 100 nM -2.5% | 833.33 nM -0.18% | 10000 nM -1.17%

Oc1cc2c(cc1O)C(c1ccccc1)CNCC2 (stereo not given)
inactive: 1 nM 3.06% | 8.33 nM 1.73% | 100 nM 1.53% | 833.33 nM 1.32% | 10000 nM 0.48%

N=C(NCCC[C@H](N)C(=O)O)N[N+](=O)[O-] [NG-nitro-arginine]
inactive: 1 nM 4.03% | 8.33 nM -0.95% | 100 nM -0.93% | 833.33 nM 0.27% | 10000 nM -0.46%

CC(=O)OCC(=O)[C@@]12OC3(CCCC3)O[C@@H]1C[C@H]1[C@@H]3CCC4=CC(=O)C=C[C@]4(C)[C@@]3(F)[C@@H](O)C[C@@]12C [amcinonide]
inactive: 1 nM -1.51% | 8.33 nM -0.7% | 100 nM -1.46% | 833.33 nM -0.87% | 10000 nM -3.21%

OC[C@H]1O[C@@H](Oc2cc3c(O)cc(O)cc3[o+]c2-c2ccc(O)c(O)c2)[C@H](O)[C@@H](O)[C@@H]1O [kuromanin]
inactive: 1 nM -0.56% | 8.33 nM 0.72% | 100 nM -0.34% | 833.33 nM -2.36% | 10000 nM -4.26%

CCS(=O)(=O)c1cccc(-c2cc(C(=O)NC3CCN(C)CC3)c(C)c3[nH]c4ncc(C)cc4c23)c1
inactive: 1 nM 3.23% | 8.33 nM 0.63% | 100 nM 1.19% | 833.33 nM -0.44% | 10000 nM -2.17%

CC1(C)N=C(N)N=C(N)N1OCCCOc1cc(Cl)c(Cl)cc1Cl
inactive: 1 nM -1.05% | 8.33 nM 0.38% | 100 nM 0.21% | 833.33 nM 0.74% | 10000 nM -2.49%

c1cnc(NCc2ccc(CNc3ncccn3)cc2)nc1
inactive: 1 nM -2.38% | 8.33 nM -1.7% | 100 nM -0.65% | 833.33 nM -1.46% | 10000 nM -0.62%

CCC(O)(CC(N)=O)c1ccccc1 (stereo not given) [3-hydroxy-3-phenylpentanamide]
inactive: 1 nM 1.46% | 8.33 nM 0.49% | 100 nM -0.1% | 833.33 nM -10.4% | 10000 nM 0.22%

CCN[C@@H](C)Cc1cccc(C(F)(F)F)c1 [dexfenfluramine]
inactive: 1 nM 1.76% | 8.33 nM -0.09% | 100 nM 2.9% | 833.33 nM -3.54% | 10000 nM 0.8%

Nc1nc(/C(=C/CC(=O)O)C(=O)N[C@@H]2C(=O)N3C(C(=O)O)=CCS[C@H]23)cs1 [ceftibuten]
inactive: 1 nM 0.43% | 8.33 nM 2.3% | 100 nM 2.51% | 833.33 nM 2.04% | 10000 nM 1.92%

CN(CCOc1ccc(C[C@H](Nc2ccccc2C(=O)c2ccccc2)C(=O)O)cc1)c1ccccn1
inactive: 1 nM 2.1% | 8.33 nM 2.86% | 100 nM 0.52% | 833.33 nM 0.58% | 10000 nM -1.74%

O=c1[nH]c(=O)n([C@H]2C[C@H](O)[C@@H](CO)O2)cc1/C=C/Br [brivudine]
inactive: 1 nM 1.67% | 8.33 nM 0.21% | 100 nM 0.44% | 833.33 nM -0.42% | 10000 nM -0.09%

O=C(Nc1ccc(S(=O)(=O)C(F)(F)F)cc1)C1=CCN(c2ncccc2C(F)(F)F)CC1
inactive: 1 nM 0.25% | 8.33 nM -1.04% | 100 nM -1.04% | 833.33 nM -0.34% | 10000 nM -2.58%

Cc1c(C(=O)N2CCOc3ccc(-c4ccc(N)nc4)cc3C2)ccc(S(C)(=O)=O)c1F
inactive: 1 nM -2.79% | 8.33 nM 1.25% | 100 nM -0.37% | 833.33 nM 0.13% | 10000 nM 1.3%

CC#CCn1c(N2CCC[C@@H](N)C2)nc2c1c(=O)n(Cc1nc(C)c3ccccc3n1)c(=O)n2C [linagliptin]
inactive: 1 nM 0.74% | 8.33 nM -3.62% | 100 nM -0.93% | 833.33 nM -3.72% | 10000 nM -11.3%

CCCCC1(COC(=O)CCC(=O)O)C(=O)N(c2ccccc2)N(c2ccccc2)C1=O [suxibuzone]
inactive: 1 nM -0.21% | 8.33 nM -4.18% | 100 nM -2.21% | 833.33 nM -3.64% | 10000 nM 0.42%

NC(=O)c1cccc(-c2cccc(OC(=O)NC3CCCCC3)c2)c1
inactive: 1 nM 1.14% | 8.33 nM 3.25% | 100 nM 1.96% | 833.33 nM 1.41% | 10000 nM 1.6%
